# From PubChem BioAssay AID651597 (National Center for Advancing Translational Sciences (NCATS), 2012)
# Among all 1,100 compounds or so, about 390 (35%) were called active. About 30% were inconclusive and are not listed. The list shows a part of the results. Unmarked numbers belong to inactive results. Calls follow the shape of the dose curve; as a rule, active = well fitted inhibition curve with a large enough effect; inconclusive = small, poorly fitted or top-dose-only effect; inactive = flat fitted curve, though single readings scatter.
# Target: Luciferin 4-monooxygenase (Photinus pyralis) (UniProt P08659)
# Assay: qHTS of Nrf2 Activators: Hit Validation in Secondary FLuc Assay; also: nearly all actives have a fitted effect of over 65% in size
# Details: firefly luciferase inhibition counter-screen, luminescence; series mostly up to 57.5 µM; activity, negative = inhibition: at the top concentration
# Source text: Many diseases have some form of oxidative stress injury and ties to inflammation, causing a host of problems for the patient. The antioxidant response element (ARE) plays an important role in alleviating the harmful effects of oxidative stress. The antioxidant response element (ARE) is a transcriptional regulatory element involved in the activation of genes coding for a number of antioxidant proteins and detoxifying enzymes. These enzymes work in concert to protect tissues from oxidative insults and chemical toxicities in human hepatocytes and immune cells. The protective effects of ARE activation are primarily triggered through Nrf2 (NF-E2-related factor) binding to and activating AREs. It is known that Nrf2 controls the production of over 250 antioxidant and detoxification proteins (Hu et al., 2006), thereby protecting tissues by increasing cellular antioxidant content and suppressing inflammatory signaling pathways. The transcription factor Nrf2 is a central link between oxidative chemicals, such as phenolic antioxidants and electrophilic compounds, and the activation of ARE. Nrf2 levels are constitutively low as a consequence of its interaction with Keap1, which targets its degradation (Zipper and Mulcahy, 2002). Electrophiles react with key cysteine residues in Keap1, releasing Nrf2 and allowing its translocation to the nucleus. Once within the nucleus, Nrf2 complexes with coactivators such as p300, and binds to the AREs to induce gene transcription of cytoprotective enzymes, resulting in the prevention of toxicity. Activation of Nrf2 protects tissues by increasing cellular antioxidant content and suppressing inflammatory signaling pathways. Identifying novel and potent Nrf2 activators by using the AREc32 cell line to detect ARE activation by small molecules will lead to the identification and development of probes to study protective pathways in multiple tissues. These specific probes are essential to study the ARE pathway, and eventually to determine whether this pathway does activate genes that could protect against a host of diseases, including cardiovascular diseases, obesity, diabetes, Alzheimer's, and Parkinson's disease.
# This project's aim is to identify novel and potent Nrf2 activators by using the AREc32 cell line to detect ARE activation by small molecules, which will lead to the identification and development of probes to study the ARE pathway. In this counter assay, we aim to identify false positive as identified from this primary assay using an FLuc assay with an inhibiting read-out.
# NIH Chemical Genomics Center [NCGC]
# NIH Molecular Libraries Probe Centers Network [MLPCN]
# Assay Submitter (PI): Curtis Klaassen, University of Kansas Medical Center
# Assess whether an activator in the primary assay potentially causes such activation by inhibitor-induced stabilization of the firefly luciferase reporter enzyme by determining whether it inhibits firefly luciferase in the presence of Km concentrations of its substrates (ATP and D-luciferin).
# % is scaled to controls: 0 for no effect and ±100 for the full control effect; potency is read from the fitted curve at half-maximal effect.
Structure (SMILES),Potency,"activity, negative = inhibition [%]"
C/C(=N\NC(=O)c1cccc(S(=O)(=O)N2CCCC2)c1)c1ccco1,–,-17.4
c1coc(-c2ccnc(-n3cccc3)n2)c1,15.1 µM (active),–
COc1ccc([N+](=O)[O-])cc1C1NN=C(c2ccccc2O)S1 (stereo not given),8.49 µM (active),–
Cc1ccc(C)c(NC(=O)COC(=O)c2cc(=O)c3ccccc3o2)c1,–,-12
O=C1C(=Cc2cccc(F)c2)Cc2ccccc21,1.51 µM (active),–
Cc1ccccc1/C=C1\C(=O)Nc2ccc(F)cc21,–,-16.3
Cc1cc(SCC(=O)N/N=C/c2ccco2)nc2ccccc12,–,-26.3
Cn1c(NCC2CCCCC2)nc2cc(-c3ccsc3)sc2c1=O,–,-9.1
O=C(NC(=S)Nc1cc(C(F)(F)F)ccc1Cl)c1ccccc1,–,-18.4
N#CC(C(=O)NCc1ccco1)c1nc2ccccc2nc1N1CCOCC1 (stereo not given),–,-12.9
COc1cc2c(cc1NC(=O)c1ccco1)CCCC2,7.57 µM (active),–
Clc1cc(Cl)cc(Nc2ncnc(-n3cccc3)n2)c1,–,-29
c1ccc(N=NC2=NN(c3ccccc3)CS2)cc1,2.13 µM (active),–
O=C(/C=C/c1ccc(-c2ccccc2[N+](=O)[O-])o1)c1ccc(Br)cc1,6.01 µM (active),–
O=c1nc2c(-c3ccccc3F)n[nH]n2c2ccccc12,7.57 µM (active),–
COc1cc(-c2noc(-c3cccs3)n2)cc(OC)c1OC,–,-29
[O-][n+]1onc2c1CCc1c-2nn(-c2ccccc2Cl)[n+]1[O-],–,7.06
O=C(Nc1nc2ccc(F)cc2s1)c1ccc([N+](=O)[O-])o1,2.13 µM (active),–
Cn1nnnc1Sc1ncnc2scc(-c3cccc4ccccc34)c12,–,-25.5
FC(F)(F)c1cc(-c2cccs2)nc(-n2cc(Br)cn2)n1,–,-19.9
N/C(=N\OC(=O)c1cc(Cl)ccc1Cl)c1ccncc1,15.1 µM (active),–
c1cncc(-c2noc(-c3cccc4ccccc34)n2)c1,2.39 µM (active),–
CCOC(=O)Cc1csc(NC(=O)/C=C/c2ccco2)n1,4.26 µM (active),–
Cc1ccc(-c2nc(C=Nc3ccc(O)cc3)c(O)o2)cc1,2.69 µM (active),–
Fc1cccc2sc(Nc3nc4ccccc4s3)nc12,2.13 µM (active),–
Cc1cc(C)n(-c2nc3ccccc3c(=O)n2OCc2ccc(F)cc2)n1,–,-3.71
O=C1C(=Cc2ccccc2Cl)CCc2ccccc21,0.169 µM (active),–
Cc1sc(NC(=O)c2ccco2)c(CN2CCCCC2)c1C,–,-22.7

Structure (SMILES),Potency,"activity, negative = inhibition [%]"
O=C(CSc1nnc(-c2cccnc2)o1)c1cc2ccccc2oc1=O,–,-5.35
Cc1nn2c(-c3ccco3)nnc2c2ccccc12,16.9 µM (active),–
O=C(NCc1ccccc1)c1c(Cl)nc(Cl)c(Cl)c1Cl,–,2.71
CN1C2CCC1/C(=C\c1ccccc1)C(=O)/C2=C\c1ccccc1,–,-3.98
Cc1cc(C)c(C#N)c(OCC(=O)c2ccc(Br)cc2)n1,–,-2.59
O=C(CN1CCN(Cc2ccccc2)CC1)N/N=C\C=C/c1ccco1,–,-3.19
Fc1ccc(Nc2nc3ccccc3n3cnnc23)c(F)c1,–,6.09
Cc1ccccc1CS(=O)(=O)c1cnc2ccccc2n1,–,-24.2
Cc1nn2c(-c3ccccc3)nnc2c2ccccc12,10.7 µM (active),–
Cc1c(CN(C)C)c2c(n1C)C(=O)c1ccc(Br)cc1-2,–,7.53
Cn1ccsc1=NC(=O)c1ccc([N+](=O)[O-])o1,–,-21.8
O=[N+]([O-])c1ccc(/C=[N+](\[O-])[C@@H]2CCCC[C@@H]2/[N+]([O-])=C/c2ccc([N+](=O)[O-])o2)o1,–,-26
Nc1c(C(=O)c2cccs2)oc2ccccc12,9.53 µM (active),–
Cc1cc(N/N=C/c2c(O)ccc3ccccc23)nc(-c2ccccc2O)n1,7.57 µM (active),–
COc1ccccc1Cc1c(-c2ccco2)nc2ccc(Cl)cn12,2.39 µM (active),–
Cc1ccc2[nH]c(=O)c3cc(C(=O)N(C)Cc4ccco4)sc3c2c1,12 µM (active),–
COC(=O)c1sccc1NC(=O)c1ccccc1F,–,2.44
COc1cccc(NC(=O)c2nn(C)cc2Br)c1,12 µM (active),–
CC(C)c1ccc(NC(=O)c2sccc2-n2cccc2)cc1,10.7 µM (active),–
O=c1oc2ccccc2cc1-c1csc(Nc2ccc(O)cc2)n1,1.35 µM (active),–
Cc1ccccc1C(=O)Nc1nc2c(C)csc2c(=O)s1,–,-24
Fc1cc(F)c2nc(Nc3nc4cc5c(cc4s3)OCO5)sc2c1,5.36 µM (active),–
CNc1ccc(-c2nc(-c3ccco3)no2)cc1[N+](=O)[O-],0.0849 µM (active),–
CCOc1c(Br)cc(C(N)=O)cc1OCc1ccccc1,–,0.994
Cc1ccc(S(=O)(=O)c2nc(S(C)(=O)=O)sc2N2CCCCC2C)cc1 (stereo not given),–,3.09
FC(F)(F)c1ccccc1Cc1c(-c2ccccc2)nc2c3ccccc3ccn12,5.36 µM (active),–
O=c1oc(CCCO)cc2ccc(C#Cc3ccsc3)cc12,2.39 µM (active),–
